Sampled rows, rich in hits. Any-hit rate of the full collection: about 1.6%.
12-LOX inh: Primary qHTS assay for inhibitors of human arachidonate 12S-lipoxygenase (ALOX12): Round 2; Polyunsaturated fatty acid lipoxygenase ALOX12 (Homo sapiens), P18054; purified 12hLO, xylenol orange hydroperoxide absorbance; Potency, µM (series often up to 108 µM), inactives show at the top dose activity change, negative = inhibition, hits mostly inhibitors; 580,000 compounds, 1.1% hits; AID 1671190, 2021; note: % is set by controls: 0 for no effect and ±100 for the full control effect
Target sequence (P18054 whole entry, looked up): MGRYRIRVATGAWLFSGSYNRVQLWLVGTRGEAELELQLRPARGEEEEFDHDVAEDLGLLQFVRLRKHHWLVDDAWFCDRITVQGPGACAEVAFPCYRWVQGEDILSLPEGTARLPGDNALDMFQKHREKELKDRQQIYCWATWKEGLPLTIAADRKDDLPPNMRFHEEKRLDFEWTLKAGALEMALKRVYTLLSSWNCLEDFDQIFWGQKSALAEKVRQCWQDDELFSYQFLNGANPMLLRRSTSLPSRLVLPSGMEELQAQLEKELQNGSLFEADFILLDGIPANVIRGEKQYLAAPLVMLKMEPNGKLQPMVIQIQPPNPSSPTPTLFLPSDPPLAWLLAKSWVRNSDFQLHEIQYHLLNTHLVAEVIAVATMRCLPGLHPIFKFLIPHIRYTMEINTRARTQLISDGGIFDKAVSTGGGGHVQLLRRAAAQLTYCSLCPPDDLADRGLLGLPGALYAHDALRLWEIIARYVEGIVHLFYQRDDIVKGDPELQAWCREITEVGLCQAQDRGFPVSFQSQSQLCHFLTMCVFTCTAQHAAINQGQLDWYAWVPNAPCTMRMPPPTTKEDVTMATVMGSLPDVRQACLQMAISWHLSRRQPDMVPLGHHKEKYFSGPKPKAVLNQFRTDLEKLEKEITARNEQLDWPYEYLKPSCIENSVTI
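Purified human 12hLO at 150 nM in 25 mM Hepes, 0.01% Triton X-100, pH 7.0, preincubated 15 min at room temperature with compound. Reaction started with 40 uM arachidonic acid, 30 min at room temperature. Hydroperoxide measured by Fe-xylenol orange, 573/405 nm absorbance ratio.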
FUS suppressor: qHTS for Suppressors of FUS Proteinopathy: Primary screen using FUS-linked yeast assay | 390,000 compounds, 0.24% hits | S. cerevisiae FUS-expressing, growth rescue, OD600, 24 h | AID 1347120, 2019 | Potency, µM (highest dose often 76.6 µM), hits mostly activators;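 note: plate controls were DMSO vehicle for no effect and reference control for full effect; nearly all actives have a fitted effect of over 55% in size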
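Steps: raffinose overnight preculture; dilution to OD 0.005 in 2% galactose minimal medium; compound addition (concentration series); 24hr at 30C, 99% humidity; absorbance read at 600 nm.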
gsp ag: qHTS for Agonist of gsp, the Etiologic Mutation Responsible for Fibrous Dysplasia/McCune-Albright Syndrome: qHTS; 340,000 compounds, 0.13% hits; AID 624287, 2012; Potency, µM (titrated, usually from 76.9 µM), inactives show at the highest dose activation (cAMP increase), hits mostly activators; gsp mutant cells, cAMP HTRF, 30 min; active = well fitted activation curve with a large enough effect; inconclusive = small, poorly fitted or top-dose-only effect, or another doubt; inactive = no such curve, though single readings can be large or run the other way; cell line not stated here;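 note: phosphodiesterase inhibitor Ro 20-1724 added with compounds to block cAMP breakdown; nearly all actives have a fitted effect of over 60% in size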
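Cells in DMEM/10% FBS with G418 were pretreated with compounds in DMSO plus […] (300 uM stock) for 30 min at 37C. cAMP was measured by HTRF (cAMP-d2 plus anti-cAMP antibody-K) after 30 min at room temperature.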
gsp antagonist: qHTS for Antagonists of gsp, the Etiologic Mutation Responsible for Fibrous Dysplasia/McCune-Albright Syndrome: qHTS. 340,000 compounds, 0.4% hits. Potency, µM (series often up to 76.9 µM), for inactives: at the top dose activity change, negative = inhibition, most hits filed as inhibitors. AID 624288, 2012. gsp-mutant cells, cAMP HTRF, 30 min; calls by dose curve; cell line not stated here;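 note: intracellular cAMP measured with PDE inhibitor Ro 20-1724 present during compound exposure; % is set by controls: 0 for no effect and ±100 for the full control effect; nearly all actives have a fitted effect of over 65% in size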
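G418-selected cells were plated in DMEM/10% FBS for 16-24 h at 37C, then treated with compounds plus the PDE inhibitor […] (300 uM solution added) for 30 min at 37C. Intracellular cAMP was measured by HTRF after 30 min lysis at room temperature.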
Mito fusion yeast: qHTS Assay for Small Molecule Inhibitors of Mitochondrial Division or Activators of Mitochondrial Fusion. AID 485298, 2010. Potency, µM (doses to about 46.1 µM), for inactives: at the top dose growth rescue (activation), hits mostly activators. S. cerevisiae fusion-defective mutant growth rescue, CellTiterGlo 48 h. 320,000 compounds, 0.23% hits; note: % of control where 0% means no effect; nearly all actives have a fitted effect of over 45% in size
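S. cerevisiae fusion-defective temperature-sensitive mutants (e.g. fzo1-1, mgm1-5) grown 48 h at 37C in YPEG (ethanol/glycerol non-fermentable) medium with 23 nl compound per well; growth rescue read as CellTiterGlo luminescence.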
Starred values were filed as active, the others as inactive; i = inactive; u = inconclusive; x = no result shown; ! = a repeat was not active; [ ] = remark or other dose. Unless noted, calls come from the whole dose curve; as a rule, active = well fitted curve in the direction sought with a large enough effect; inconclusive = small, poorly fitted or top-dose-only effect, or another doubt; inactive = no such curve, though single readings can be large; an effect the other way counts as inactive or inconclusive. Potency is the fitted concentration of half-maximal effect.

SMILES | 12-LOX inh | FUS suppressor | gsp ag | gsp antagonist | Mito fusion yeast
Cc1ccc(N/N=C/c2ccc(Cl)c(Cl)c2)cc1 | 16µM* | x | x | x | x
O=C(NC(=S)Nc1ccccc1Br)C1CC1 | -22% | i | 14% | -5% | x
CC(=O)c1c(C)[nH]c(C(=O)CN2CCN(S(=O)(=O)c3ccc(C(C)C)cc3)CC2)c1C | 217% | i | -14% | 35µM* | 0%
O=C(CSc1nnc(-c2ccncc2)n1Cc1ccco1)Nc1ccccc1Cl | -15% | i | 4% | 5% | 9%
Cc1cc(N2C(=O)C(O)=C(C(=O)c3ccco3)C2c2ccc([N+](=O)[O-])cc2)no1 (stereo not given) | 45µM* | u | u | 2% | 0%
Cc1nn(C)c(C)c1CCN(C)C(=O)CCC[C@H]1NC[C@@H]2C[C@H]1CN(Cc1ccccc1)C2 | 4% | x | x | x | x
CC(C)c1ccc(O)c(NC(=S)NC(=O)c2ccc3c(c2)OCO3)c1 | 13µM* | i | 27% | -2% | -3%
O=C(NNC(=S)NC(=O)c1ccc(F)cc1)c1ccc(Cl)cc1 | 18µM* | x | x | x | x
CCc1ccccc1N(C(C)=O)c1nc(COc2ccc(Cl)cc2C(N)=O)cs1 | 1% | x | x | x | x
C=CCOc1cccc(C2C(C(=O)c3ccco3)=C(O)C(=O)N2Cc2cccnc2)c1 (stereo not given) | u | i | 7%[15.4 µM] | 7% | -3%
Cc1ccc(C)c(-c2csc(Nc3ccc(S(=O)(=O)Nc4nc(C)cc(C)n4)cc3)n2)c1 | 45µM* | x | x | x | x
CC(=O)C1=C(C)NC(SCC(=O)c2ccc(Cl)cc2)=C(C#N)C1c1ccco1 (stereo not given) | u | u | -37% | -10% | u
CC(C)c1ccc(NC(=O)CSc2nc3ccccc3nc2N2CCCC2)cc1 | 6.3µM* | i | 4% | -4% | -7%
Cc1ccc(S(=O)(=O)NCC2Cc3ccccc3N2S(=O)(=O)c2ccc(C)cc2)cc1 (stereo not given) | x | i | x | x | x
COc1ccc(OCC(=O)NC(=S)Nc2ccc(S(=O)(=O)Nc3cc(OC)nc(OC)n3)cc2)cc1 | u | x | -1% | 5% | 0%
Cc1ccc(Cn2c(=O)n(Cc3nc(-c4ccccc4)no3)c(=O)c3ccccc32)cc1 | -4% | x | x | x | x
O=C(O)c1cccc(-n2cccc2C=C2C(=O)c3ccccc3C2=O)c1 | u | i | -16%[15.4 µM] | 35µM* | 3%
O=C(O)/C=C/c1cccc(NS(=O)(=O)/C=C/c2ccccc2)c1 | -32% | x | x | x | x
CC(C)Cn1c(C23CC4CC(CC(C4)C2)C3)n[nH]c1=S | 28µM* | i | u | -1% | 5%
COc1ccc(CC(CC(=O)O)C(=O)Nc2ccc(Cl)c(Cl)c2)cc1 (stereo not given) | 0% | i | 4% | 18µM* | 0%
Cc1cc(C)nc(NC(=O)/C=C/c2ccc(Cl)cc2Cl)c1 | u | x | -22% | -15% | 5%
O=C(CCc1ccsc1)N(Cc1ccco1)C1CC1 | 16µM* | x | x | x | x
Cc1cccc2c(-c3ccccc3)cc(=O)[nH]c12 | 0% | i | -33% | 0% | 8%
COc1ccc2[nH]c(C)c(C(=O)CN3CCN(C/C=C/c4ccccc4)CC3)c2c1 | -11% | i | -30% | -5% | -3%
Cc1nnsc1S(=O)c1ccc(Cl)cc1 (stereo not given) | 0% | i | -29% | 0% | -10%
SMILES | 12-LOX inh | FUS suppressor | gsp ag | gsp antagonist | Mito fusion yeast
O=[N+]([O-])c1cccc(-c2noc([C@@H]3Cc4nc[nH]c4CN3Cc3ccc(F)cc3)n2)c1 | 31%[176 µM] | x | x | x | x
Cc1ccc(Cl)cc1N1CCN(C(=O)Cn2cnc3sc(C)c(S(=O)(=O)N4CCC(C)CC4)c3c2=O)CC1 | -22% | i | x | x | x
Cc1ccc(NC(=O)CSc2nc(O)cc(=O)n2C)cc1 | 0%[57.4 µM] | u | 1% | 3% | -3%
COc1ccc(-c2cc(C(=O)N3CCCC3)c3ccccc3n2)c(OC)c1 | 18µM* | x | x | x | x
CCn1ccnc1CN(C)Cc1cn(Cc2ccccc2)nc1-c1cc2ccccc2o1 | -6% | x | x | x | x
COC(=O)c1ccc(CSc2n[nH]c(=S)s2)o1 | 16µM* | i | 0% | -3% | -1%
O=S(=O)(O)c1cc(O)c2c(O)c(N=Nc3cc(Cl)ccc3O)c(S(=O)(=O)O)cc2c1 | x | i | -80% | u | -26%
O=C(NC(=S)NNC(=O)c1ccccc1[N+](=O)[O-])c1ccc(Br)cc1 | 3.5µM* | i | -12% | -2% | 3%
COCc1ccccc1CNC(=O)c1sccc1C | 37% | x | x | x | x
COc1ccc(CN[C@H]2[C@H](O)[C@@H](N3CCN(c4ccccc4OC)CC3)[C@@H]3OC[C@H]2O3)cc1 | 21% | x | x | x | x
CCCCC[C@@H]1C=C(C(=O)O)[C@H](c2ccc(F)cc2)N1S(=O)(=O)c1ccc(C)cc1 | 45µM* | i | x | -12% | x
Cc1ccc(-c2ccc(/C=C3\SC(N4CCOCC4)=NC3=O)o2)cc1 | 35µM* | i | 21%[15.4 µM] | -37% | 29%
O=C(COc1ccccc1)N1CCCC(n2cc(-c3nc(C4CC4)no3)nn2)C1 (stereo not given) | 13% | x | x | x | x
Cc1c(N)cccc1C(=O)NCC(C)C | -21% | x | x | x | x
CCOC(=O)N/N=C/c1ccc(OCCSc2ccc(Cl)cc2)c(OCC)c1 | -2% | x | -6% | -8% | 35µM*
COc1ccc(C2CC(=O)N3CN(C4CCCCC4)CSC3=C2C#N)c(OC)c1 (stereo not given) | 40µM* | i | x | x | x
CCN1/C(=C/C=C/C=C/C=C/c2sc3ccccc3[n+]2CC)Sc2ccccc21 | 40µM* | u | 19% | -11% | -8%
CCCCOc1ccc(C(=O)N(Cc2ccco2)Cc2ccco2)cc1 | 18µM* | u | x | x | x
O=C(NCCC(c1ccccc1)c1ccccc1)NNc1ccccn1 | 22µM* | x | x | x | x
Cc1nc2sc3c(O)cc(=O)[nH]c3c2c(C)c1C | 3% | i | u | -4% | -2%
CC[C@H](NC(=O)c1c(C)c(-c2ccccc2)nc2ccccc12)c1ccccc1 | -5% | i | x | -2% | 21µM*!
Cc1ccc(-c2cc3n(c2)CCc2ccccc2-3)cc1 | 16µM* | x | x | x | x
COc1cc(C(=O)Nc2cnc3ccccc3c2)ccc1OC(F)F | 5% | x | x | x | x
COc1ccc(C#Cc2ccc3c(c2)O[C@H](CN(C)S(=O)(=O)c2ccccc2F)[C@H](C)CN([C@H](C)CO)S3(=O)=O)cc1 | 2% | 28µM* | x | x | x
COc1ccccc1NC(=O)COC(=O)c1nn(C)c(=O)c2ccccc12 | 7% | x | x | x | x
O=C1C2CC=C(Cl)CC2C(=O)N1CCc1ccccc1 (stereo not given) | 10µM* | i | 0% | 18% | 3%
Cc1oc(-c2ccccc2)nc1CC(=O)Nc1ccc(Cl)cc1Cl | 7.9µM* | x | x | x | x

Bioassay records: PubChem, National Center for Advancing Translational Sciences (NCATS)
